A selection: hits, their analogues and other compounds. The true share with any hit is near 5.9%.
KB-3-1 tox: qHTS assay for MDR1-selective chemotherapeutics: Primary screen using the parental adenocarcinoma cell KB-3-1. KB-3-1 viability, CellTiter-Glo ATP luminescence, 72 h. Potency, µM (series often up to 46.1 µM), usual class: cytotoxic. hit rate 1.4% among 400,000. AID 1347075, 2019; note: nearly all actives have a fitted effect of over 60% in size
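KB-3-1 parental drug-naive adenocarcinoma cells in DMEM/10% FBS, incubated 72 h at 37 C with pin-transferred compounds across a concentration series. Viability by CellTiter-Glo luminescence; concentration-response curves fitted after normalization.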
S2 tox: Viability Counterscreen for Primary qHTS for Inhibitors of ATXN expression; S2 cells (HEK-293 line with an ATXN2-luciferase reporter) viability, CellTiter-Fluor protease fluorescence, 24 h; Potency, µM (doses to about 56.7 µM), most hits filed as cytotoxic; hit rate 0.49% among 400,000; note: nearly all actives have a fitted effect of over 40% in size
KB-V1 MDR tox: qHTS assay for MDR1-selective chemotherapeutics: Primary screen using the drug-selected MDR subline cells KB-V1. Potency, µM (series often up to 46.1 µM), usual class: cytotoxic. hit rate 3.4% among 400,000. KB-V1 MDR cells viability, CellTiter-Glo, 72 h; note: nearly all actives have a fitted effect of over 60% in size
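KB-V1 MDR subline cells in DMEM (phenol-red free, 10% FBS) exposed to compounds in qHTS concentration series for 72 h at 37 degrees C. Viability read by CellTiter-Glo luminescence; concentration-effect curves fitted after normalization and correction.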
ATXN2 expr inh: Primary qHTS for Inhibitors of ATXN expression. HEK-293 ATXN2-luciferase reporter, luminescence, 24 h. Potency, µM (highest dose often 57 µM), hits mostly inhibitors. hit rate 0.72% among 360,000. AID 1745845, 2022; note: nearly all actives have a fitted effect of over 55% in size
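qHTS (up to 57 uM final) was run with 24 h compound exposure of reporter cells at 37 °C. Each well was multiplexed: SteadyGlo luminescence measured ATXN2-luciferase expression after a fluorogenic Gly-Phe-AFC viability readout (25 uM final).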
HepG2 viability: qHTS for Inhibitors of TGF-b: Cytotox Counterscreen | HepG2 CAGA-GFP viability, ATP luminescence, 18 h | AID 588856, 2011 | Potency, µM (doses to about 46.1 µM), most hits filed as cytotoxic | hit rate 0.76% among 410,000
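CellTiter-Glo luminescence gave cytotoxicity after 18 hours at 37 degrees C. The cells were HepG2 CAGA-GFP in 1% FBS DMEM, stimulated with 500 pg/mL TGF-beta after compound addition. %Activity was normalised to no-cell wells (complete cell-killing) and DMSO (no toxicity), and curves were fitted and classified.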
TGFb inhibitor: qHTS for Inhibitors of TGF-b. HepG2 CAGA-GFP TGF-b/SMAD3 reporter, GFP fluorescence, 18 h; TGF-beta stimulated, 500 pg/mL final. Potency, µM (doses to about 46.1 µM), actives largely listed as inhibitors. hit rate 1.2% among 410,000; note: nearly all actives have a fitted effect of over 65% in size
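TGF-beta reporter screen: HEPG2 CAGA-GFP, 1% FBS, 500 pg/mL TGF-beta final, 18 h; per-cell GFP summed per well; curves fitted and categorized by class.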
A number is an active result; . = inactive; ? = inconclusive; / = not tested or not shown; [ ] = dose if it differs, or a comment. Calls come from the whole dose curve; as a rule, active = well fitted curve in the direction sought with a large enough effect; inconclusive = small, poorly fitted or top-dose-only effect, or another doubt; inactive = no such curve, though single readings can be large; an effect the other way counts as inactive or inconclusive.

SMILES	KB-3-1 tox	S2 tox	KB-V1 MDR tox	ATXN2 expr inh	HepG2 viability	TGFb inhibitor
CCc1cccc(C)c1NC(=O)CSc1nnc(-c2cc3cc(Br)ccc3o2)n1CC	?	.	21µM	.	.	.
COc1ccc(CCNCc2c(C(=O)O)c(C)n(Cc3cccc(Cl)c3)c2C)c(OC)c1OC	.	.	.	.	.	.
Oc1cc(NCCc2cccnc2)cc2cccnc12	?	?	?	39.8µM	11.2µM	?
CCCCCCN1C2=NCCN2c2ccccc21	.	.	?	.	.	.
O=C(CCl)N1N=C(c2ccco2)CC1c1cccs1 (stereo not given)	?	/	23.1µM	?	.	?
COc1ccc(-c2onc(C)c2C)cc1S(=O)(=O)NCC1CCN(Cc2cc(C)ccc2C)CC1	.	/	.	/	16µM	?
CNC(=O)C1Cc2c(-c3ccc(Cl)cc3)ccnc2O1 (stereo not given)	.	.	.	.	.	.
O=C(NC(=S)N1CCN(c2ccc([N+](=O)[O-])cc2Cl)CC1)c1ccco1	.	.	20.6µM	.	.	?
COC(=O)N1CCN(c2ccc(Cl)c(Cl)c2)CC1	?	.	23.1µM	.	.	.
CCOC(=O)c1ccc(N2C(=O)c3n[nH]c(-c4ccco4)c3C2c2ccc(OCC)cc2)cc1 (stereo not given)	/	/	/	/	.	7.08µM
Cc1cc(C)cc(N(CC(=O)Nc2ccccc2-c2ccccc2)S(=O)(=O)c2ccccc2)c1	.	.	.	.	.	.
CCOC(=O)c1ccc(N2C(=O)c3n[nH]c(C)c3C2c2ccccc2OC)cc1 (stereo not given)	.	?	.	.	.	?
CCOc1cc(/C=C/c2nc3cc(C)c(C)cc3s2)ccc1OCC(=O)N1CCOCC1	.	.	10µM	.	.	.
Cc1ncc2c(c1CNC(=O)CN1CCCC1)CCN(C(=O)c1ccc(F)cc1F)C2	/	.	/	/	/	/
Cc1ccc(NC(=O)N2CCC(CN3CCCC3)CC2)c(C)c1	/	/	/	/	.	.
O=c1cc(N2CCCCC2)c(-c2ccccc2)nn1Cc1ccccc1	.	/	?	.[11.3 µM]	.	?
CN(CCC#N)c1ccc(C=C(C#N)c2ccc(Br)cc2)cc1	.	.	16.4µM	/	.	.
Cc1ccc(NS(=O)(=O)c2ccc(Cl)c(C(=O)Nc3ccccc3-c3nc4ccccc4[nH]3)c2)cc1C	?	?	7.3µM	?	.	11µM
CCOc1ccccc1C1Nc2ccccc2-c2nnc(SCc3ccccc3)nc2O1 (stereo not given)	.	.	.	.	.	.
CCOC(=O)c1c(S(=O)(=O)N2CCC(C(=O)Nc3cccc(C#N)c3)CC2)c(C)n(C)c1C	.	.	.	.	.	.
Cn1nnnc1SCCNCc1cc(Cl)ccc1OCc1ccccc1	.	.	5.2µM	.	.	?
Cc1c(C(=O)N2CCCCCC2)c(S(=O)(=O)Nc2cccc(C#N)c2)c(C)n1C	.	.	.	.	.	.
Cc1ccccc1NC(=O)c1cc(N)ccc1N1CCCCC1	.	.	15µM	.	.	?
CCOC(=O)[C@]12CCCC=C1N(CCc1ccc(OC)c(OC)c1)C(=O)[C@H](CC(=O)NCCCCc1ccccc1)C2	?	/	21µM	/	/	/
CCCNC(=O)c1c2c(nc3ccccc13)C(=O)N(C1CCCCC1)C2	.	/	.	/	.	.
SMILES	KB-3-1 tox	S2 tox	KB-V1 MDR tox	ATXN2 expr inh	HepG2 viability	TGFb inhibitor
O=C(N/N=C/c1cc2c3c(c1O)CCCN3CCC2)c1ccccc1O	4.1µM	/	?	?	.	?
CCOc1ccc(NC(=O)CN(C)C(=O)c2cccnc2Sc2ccc(C)cc2C)cc1OCC	.	.	16µM	.	.	.
COc1cc(/C=C/c2ccc3cccc(O)c3n2)cc(Cl)c1OC	?	?	?	.	.	?
Clc1ccc(CN(CC2CCCO2)C(c2cccs2)c2nnnn2C2CCCC2)cc1 (stereo not given)	?	.	21µM	?	.	.
COc1ccccc1NC(=O)CSC1=Nc2ccccc2C2=NC(CCC(=O)NCc3ccco3)C(=O)N12 (stereo not given)	.	/	.	/	.	.
CC(C(=O)NCc1ccc(Cl)cc1)n1ccc2cc(S(=O)(=O)N3CCCCCC3)ccc21 (stereo not given)	?	?	?	.	.	.
Cc1cc(C)n(-c2nc(NCCC(C)C)c3c4c(sc3n2)COC(C)(C)C4)n1	.	?	2.3µM	.	.	.
O=C(Nc1ccc(Cl)cn1)c1ccccc1F	23µM	.	?	.	.	.
O=C(NCC(=O)N1CCN(S(=O)(=O)c2ccccc2F)CC1)c1ccc2ccccc2c1	.	.	.	.	.	.
CCOc1cccc(C2c3c(-c4cc(C)ccc4O)n[nH]c3C(=O)N2Cc2ccco2)c1 (stereo not given)	?	/	?	?	.	?
Nc1nc(CCl)nc(Nc2cccc3ccccc23)n1	?	?	?	/	13µM	11µM
CN1c2ccccc2N(C)C1(C)c1ccccc1	.	.	.	.	.	?
Oc1ccc(N=Nc2ccc3c(c2)OCCO3)c2cccnc12	?	10µM	?	?	.	.
O=C(CSc1ccccc1)N/N=C/c1ccccc1O	.	?	.	?	.	.
CC1CCC2C(C1)c1sc(=O)[nH]c1SC2(C)C (stereo not given)	.	.	18µM	.	.	.
O=C(Nc1ccc(F)cc1)Nc1nnc(SCC(=O)N2CCCCC2)s1	/	/	/	/	.	.
COc1ccc(S(=O)(=O)N2CCCC2CNC(=O)C(=O)Nc2cccc(F)c2)cc1 (stereo not given)	.	.	4.11µM	.	.	.
CNC[C@@H]1CC[C@@H](N)[C@@H](O[C@H]2[C@H](O)[C@@H](O[C@H]3OC[C@](C)(O)[C@H](NC)[C@H]3O)[C@H](N)C[C@@H]2N)O1	/	.	/	/	/	/
CCc1cccc2c(-c3ccccc3)nc(SCC(=O)Nc3ccccc3OC)nc12	/	/	/	/	.	.
CCCCn1c(=N)n(CC(O)COc2ccc(C)cc2)c2ccccc21 (stereo not given)	17.8µM	/	?	/	12.6µM	?
CC(=O)Oc1cc2c(s1)CCN(C(C(=O)C1CC1)c1ccccc1F)C2 (stereo not given)	/	.	/	?	/	/
